# Shown are actives, neighbours in structure and some others; about 7.4% of the full set was active somewhere.
# NOMO-1 viab – STK33 inhibitor candidate reducing NOMO-1 cell viability; NOMO-1 AML viability, CellTiter-Glo luminescence, 72 h; inhibition, % (test concentration not listed); 7.5% of 37,000 active; in the data active = inhibition above about 80%
# YB-1 expr inh – YB-1 expression inhibition. U2OS, qRT-PCR YB-1 vs CDIP delta delta Cp, 16 h; hits give high values; zero = DMSO, each unit about twofold. delta delta Cp (YB-1 minus CDIP) (test concentration not listed). 0.37% of 30,000 active;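 active = delta delta Cp rounded down to an integer at or above 3, about 3 SD of DMSO wells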;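 note: higher means less YB-1 transcript or more CDIP transcript relative to DMSO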
# MITF inh – blocks MITF activity. inhibition, % (concentration not given with the values). 0.28% of 37,000 active. TRPM1 promoter luciferase, luminescence, 24 h. AID 2240; in the data active = inhibition above about 85%;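 note: human melanocyte line stably carrying TRPM1 promoter luciferase reporter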
# Shh pathway inh – blocks Sonic Hedgehog signaling; 2.1% of 22,000 active; Shh-LIGHT2 Gli-luciferase reporter, 30 h; inhibition, % (test concentration not listed);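 active = mean inhibition across valid replicates above about 65%, limit read from the data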;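 note: pathway switched on by Shh-conditioned medium diluted 1 in 25 in low serum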
# PD-1 reversal – activators reversing PD-1 mediated T-cell inhibition; primary human CD4 T cells, PD-L1 beads, CellTiter-Glo 96 h; 29,000 tested, under 10 active; AID 2316; activation, % (test concentration not listed); call rule not given here;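 note: 0% = median vehicle wells and 100% = positive control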
# * = called active by the depositor; u = inconclusive; x = not tested or not shown.
SMILES,NOMO-1 viab,YB-1 expr inh,MITF inh,Shh pathway inh,PD-1 reversal
C[C@@H]1CCCCO[C@@H](CN(C)Cc2ccc(Cl)c(Cl)c2)[C@@H](C)CN([C@H](C)CO)C(=O)c2cc(NC(=O)Nc3ccc(F)cc3)ccc2O1,134.4*,0.0254,16.6,4.7,-1.5
C[C@@H]1CN([C@@H](C)CO)C(=O)c2cc(NS(=O)(=O)c3ccc(Cl)cc3)ccc2O[C@H]1CN(C)Cc1ccc(Cl)c(Cl)c1,118.6*,-0.115,45.8,12.7,-0.8
O=C(CCCCCCC(=O)N/N=C\c1cccc(Br)c1)NO,x,-0.25,x,x,x
CSCCC(Nc1ncnc2sc3c(c12)CCCC3)C(=O)O (configuration not stated),-4.6,x,-11.8,x,x
C[C@H]1CN([C@@H](C)CO)C(=O)Cc2cc(NC(=O)Nc3cccc4ccccc34)ccc2O[C@@H]1CN(C)CC1CCCCC1,135.8*,0.25,25.8,-21.4,-0.2
COC(=O)C[C@H]1C(C)(C)[C@@H](OC(C)=O)[C@@H]2CC3=C4CC(=O)O[C@@H](c5ccoc5)[C@]4(C)CCC3[C@@]1(C)C2=O (some centres not stated),2.2,-0.0961,-13.5,u,x
CCOC(=O)c1c(CSc2nc(C)cc(C)n2)nc2c3ccccc3ccn12,2.8,x,-111.4,x,-0.6
CCc1ccc(-c2nc3ccccc3c(=O)o2)cc1,18.6,0.205,50.1,-173.3,-0.9
COc1ccc(C(=O)COC(=O)CN2C(=O)C3CC=CCC3C2=O)cc1 (configuration not stated),30.9,-0.232,-9.1,-15.2,0.9
Cc1cc(OCC(=O)NCc2cccnc2)c(C)cc1Br,40.4,x,-13.2,x,-2.5
C[C@H]1CN([C@@H](C)CO)C(=O)c2cccc(NC(=O)c3ccc(-c4nccs4)cc3)c2O[C@H]1CN(C)Cc1ccc(Oc2ccccc2)cc1,63.9,0.189,-17.8,18.6,-2.2
COC(=O)c1ccc(Cl)c(NC(=O)CN(c2ccc(I)cc2)S(C)(=O)=O)c1,120.3*,x,22.1,x,-0.6
Cn1c(=O)n(C)c2cc(CNCc3cccnc3)ccc21,18.2,x,-14.0,x,1.8
COc1ccc(NC(=O)Nc2cccc3c2O[C@H](CN(C)Cc2ccc(Cl)c(Cl)c2)[C@@H](C)CN([C@@H](C)CO)C3=O)cc1,91.3*,-0.198,1.8,4.1,x
COc1ccc(S(=O)(=O)Nc2cccc3c2O[C@H](CN(C)Cc2ccc(C(=O)Nc4ccccc4N)cc2)[C@H](C)CN([C@H](C)CO)C3=O)cc1,128.1*,-0.352,7.3,x,-1.1
COc1c(O[C@@H]2O[C@H](CO)[C@@H](O)[C@H](O)[C@H]2O)cc2oc(-c3ccc(O)cc3)cc(=O)c2c1O,83.9*,-0.166,-71.3,-6.6,0.3
COC(=O)CNC(=O)c1cn(-c2ccccc2)nc1-c1ccc([N+](=O)[O-])cc1,3.1,x,-3.9,x,1.2
O=S(=O)(NCC1CCN(Cc2ccc(OCCO)cc2)CC1)c1cc(C(F)(F)F)ccc1Cl,x,0.53,x,x,x
Cc1noc(C)c1S(=O)(=O)Nc1ccc2c(c1)C(=O)N([C@H](C)CO)C[C@H](C)[C@@H](CN(C)C(=O)Nc1ccc(C(F)(F)F)cc1)OCCCC[C@@H](C)O2,114.9*,0.22,24.7,11.2,-2.5
C[C@@H]1CN([C@@H](C)CO)C(=O)c2cccc(NS(C)(=O)=O)c2O[C@@H]1CN(C)Cc1ccc(C(=O)Nc2ccccc2N)cc1,122.9*,-0.0466,16.4,x,-0.9
C[C@@H]1CN([C@@H](C)CO)C(=O)c2cc(NC(=O)Cc3cn(C)c4ccccc34)ccc2O[C@@H]1CN(C)Cc1ccc(C(=O)Nc2ccccc2N)cc1,99.4*,-0.17,0.2,x,-3.5
C[C@@H]1CN([C@@H](C)CO)C(=O)c2cccc(NC(=O)Nc3ccc(F)cc3)c2O[C@H]1CN(C)Cc1ccccc1,101.6*,-0.132,34.0,-8.8,-5.6
COc1ccc(NC(=O)CN(c2ccccc2Br)S(C)(=O)=O)cc1OC,-19.7,x,-7.3,x,2.2
N#Cc1ccc(C#N)c(-c2ccccc2)c1,7.0,0.317,5.7,-7.9,-0.3
Cc1cc(/C=C2/SC(=O)N(C(C)C)C2=O)c(C)n1-c1ccncc1,-4.8,9.62*,-7.6,x,-0.5
SMILES,NOMO-1 viab,YB-1 expr inh,MITF inh,Shh pathway inh,PD-1 reversal
COc1ccc(S(=O)(=O)Nc2ccc3c(c2)C(=O)N([C@H](C)CO)C[C@H](C)[C@H](CN(C)S(=O)(=O)c2ccc(OC)cc2)O3)cc1,19.8,-0.179,-11.3,x,1.0
O=C(O)c1cccc(COc2ccc(CO)cc2Cl)c1,30.2,x,88.6*,x,1.9
Cc1nnc(Nc2ccc(OCC(=O)N3CCN(c4ccccc4)CC3)cc2)c2ccccc12,88.2*,x,29.3,x,1.9
O=C(NCc1ccco1)C1CC(c2ccccc2O)=NO1 (configuration not stated),19.5,x,-11.8,x,x
C[C@@H]1CCCCO[C@H](CN(C)CC2CCCCC2)[C@@H](C)CN([C@H](C)CO)C(=O)c2cc(NC(=O)Nc3cccc4ccccc34)ccc2O1,128.2*,0.518,0.7,29.9,-8.6
COc1cc(NC(=O)COc2ccc3ccccc3c2Br)c(OC)cc1Cl,125.6*,x,-28.9,x,-0.1
C[C@H](CO)N1C[C@H](C)[C@H](CN(C)S(=O)(=O)c2ccccc2)Oc2c(NC(=O)c3nc4ccccc4s3)cccc2C1=O,87.7*,1.17,22.5,1.7,-3.9
COc1ccc(S(=O)(=O)Nc2ccc3c(c2)C(=O)N([C@H](C)CO)C[C@H](C)[C@@H](CN(C)S(C)(=O)=O)O3)cc1,11.4,15.5*,-3.6,-18.7,0.9
COC(=O)c1ccc(C)c(NC(=O)CN(c2ccc(F)cc2)S(C)(=O)=O)c1,98.3*,x,-4.0,x,0.4
COc1cc(CC(C)C(C)Cc2ccc(O)c(OC)c2)ccc1O (configuration not stated),121.2*,1.3,47.5,-59.3,-12.1
CCCC[C@@H](C)/C=C(C)/C=C(\C)C(=O)NC1=C[C@@](O)(/C=C/C=C/C=C/C(=O)NC2C(=O)CCC2=O)[C@@H]2O[C@@H]2C1=O,141.8*,0.401,-12.3,50.7,-57.1
O=C(O)CSc1nc2cc(F)c(F)cc2[nH]1,-5.6,x,1.0,x,0.7
Cc1ccc(NC(=O)c2ccc3c(c2)CCO3)cc1,-9.4,-0.00862,56.3,-113.5,2.0
Cn1c(SCC(=O)Nc2ccc(F)c(Cl)c2)nnc1-c1ccccc1Cl,28.6,x,55.8,x,-0.8
COc1ccc(NC(=O)Nc2cccc3c2O[C@@H](CN(C)Cc2ccc(Cl)c(Cl)c2)[C@H](C)CN([C@H](C)CO)C3=O)cc1,102.2*,0.0495,40.9,-4.8,x
COc1ccc(S(=O)(=O)Nc2cccc3c2O[C@H](CN(C)Cc2ccc(C(=O)Nc4ccccc4N)cc2)[C@H](C)CN([C@@H](C)CO)C3=O)cc1,127.2*,-0.153,16.2,x,-2.1
COc1ccc(NC(=O)CSc2ncnc3c2sc2nc(N4CCOCC4)c4c(c23)CC(C)(C)OC4)cc1,99.5*,x,-10.0,x,-5.9
CC1=C(CO)C(=O)OC([C@@H](C)C2CC[C@H]3C4C[C@H]5O[C@]56[C@@H](O)C=CC(=O)[C@]6(C)C4CC[C@]23C)C1 (some centres not stated),119.6*,0.674,90.4*,u,-13.3
c1ccc2sc(SCc3nc4c5c6c(sc5ncn4n3)CCCC6)nc2c1,26.5,x,28.4,x,2.6
CC(C)[C@@H]1C=C(C(=O)O)O[C@H](OCc2ccc(CO)cc2)C1,x,0.0713,x,x,x
